According to ChEMBL document CHEMBL3988442, “University of Dundee, Small-Polar-MMV Screening Library” (2021):
For some of these results: Potency and affinity values are given separately.

Columns and labels:
Parameters in all cases: scale not given: direction of the effect not stated beside the values
[1] = target: Protein translocase subunit SecA (Escherichia coli (strain K12)) (UniProt P10408); assay: Assay to Identify E. coli SecA ATPase Inhibitors; format: functional; details: 30 µM
[2] = target: T1, Ubiquitin-activating enzyme e1, putative (Leishmania donovani (strain BPK282A1)) (UniProt E9BSI1); assay: Leishmania donovani Ubiquitin Activating Enzyme (LdE1); format: functional; details: 30 µM
T1 sequence (whole entry): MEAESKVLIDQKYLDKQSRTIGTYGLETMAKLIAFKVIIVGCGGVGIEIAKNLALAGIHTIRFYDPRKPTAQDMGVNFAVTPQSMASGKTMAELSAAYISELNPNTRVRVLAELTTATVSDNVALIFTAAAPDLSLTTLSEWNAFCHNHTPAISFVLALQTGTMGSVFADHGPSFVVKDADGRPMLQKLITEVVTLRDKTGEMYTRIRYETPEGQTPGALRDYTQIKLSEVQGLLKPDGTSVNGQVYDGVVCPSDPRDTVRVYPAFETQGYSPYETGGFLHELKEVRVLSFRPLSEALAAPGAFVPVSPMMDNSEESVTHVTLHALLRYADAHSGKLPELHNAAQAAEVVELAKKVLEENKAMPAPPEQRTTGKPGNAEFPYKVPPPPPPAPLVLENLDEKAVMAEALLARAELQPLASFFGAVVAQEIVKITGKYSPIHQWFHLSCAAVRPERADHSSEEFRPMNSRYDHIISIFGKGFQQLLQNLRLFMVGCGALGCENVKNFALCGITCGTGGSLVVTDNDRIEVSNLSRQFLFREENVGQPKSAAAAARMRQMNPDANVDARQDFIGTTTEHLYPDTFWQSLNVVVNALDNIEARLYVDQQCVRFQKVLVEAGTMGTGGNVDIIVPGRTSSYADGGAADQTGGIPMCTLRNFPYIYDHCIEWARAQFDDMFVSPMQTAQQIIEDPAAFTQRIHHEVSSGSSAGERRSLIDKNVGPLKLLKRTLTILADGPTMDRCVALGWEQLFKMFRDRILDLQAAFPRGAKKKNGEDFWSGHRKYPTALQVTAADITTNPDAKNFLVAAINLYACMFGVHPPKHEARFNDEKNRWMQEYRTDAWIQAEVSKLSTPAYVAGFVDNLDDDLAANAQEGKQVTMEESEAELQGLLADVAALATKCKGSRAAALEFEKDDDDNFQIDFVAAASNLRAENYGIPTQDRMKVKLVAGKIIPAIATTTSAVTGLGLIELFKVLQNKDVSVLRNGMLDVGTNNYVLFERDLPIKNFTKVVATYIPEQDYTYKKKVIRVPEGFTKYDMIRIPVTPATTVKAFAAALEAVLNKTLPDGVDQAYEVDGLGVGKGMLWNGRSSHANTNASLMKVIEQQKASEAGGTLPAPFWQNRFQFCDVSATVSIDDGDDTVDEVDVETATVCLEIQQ

[3] = target: AMP-activated protein kinase, AMPK (Homo sapiens) (UniProt P54646+O43741+P54619+Q9UGJ0+Q9Y478+Q13131+Q9UGI9); assay: AMP-dependent Kinase enzyme assay. An in vitro enzyme assay that detects ADP turnover that is directly proportional to AMPK activity. This uses naive AMPK that is activated during the assay with MK-8722; format: functional; details: 30 µM
[4] = target: Sialic acid-binding Ig-like lectin 9 (Homo sapiens) (UniProt Q9Y336); assay: Hs-Siglec9 ALPHAscreen SOP 20170721; details: 10 µM
Sialic acid-binding Ig-like lectin 9 (Homo sapiens), sequence (Q9Y336 whole entry): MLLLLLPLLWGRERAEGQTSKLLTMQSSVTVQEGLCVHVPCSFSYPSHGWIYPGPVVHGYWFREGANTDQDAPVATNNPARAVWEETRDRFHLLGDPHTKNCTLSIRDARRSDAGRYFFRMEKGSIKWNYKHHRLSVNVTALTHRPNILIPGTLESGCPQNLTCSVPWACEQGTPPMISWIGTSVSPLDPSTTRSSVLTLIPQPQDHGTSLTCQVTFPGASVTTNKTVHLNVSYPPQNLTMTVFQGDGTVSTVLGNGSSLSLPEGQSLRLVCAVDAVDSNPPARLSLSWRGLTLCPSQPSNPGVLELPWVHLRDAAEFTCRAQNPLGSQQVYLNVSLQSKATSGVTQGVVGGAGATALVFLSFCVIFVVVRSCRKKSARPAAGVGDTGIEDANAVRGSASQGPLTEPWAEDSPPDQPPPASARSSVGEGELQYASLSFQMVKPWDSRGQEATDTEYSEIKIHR

Trypanosoma cruzi = assay: Trypanosoma cruzi phosphomannomutase and mannose-1-phosphate guanylyltransferase assay; format: functional; details: 10 µM
[5] = target: T2, Arginase-2, mitochondrial (Homo sapiens) (UniProt P78540); assay: in vitro enzyme assay to detect the production of urea directly proportional to the activity of Arginase II; format: functional; details: 33.3 µM; further: in the data most compounds retested in dose-response had high values
T2 sequence (whole entry): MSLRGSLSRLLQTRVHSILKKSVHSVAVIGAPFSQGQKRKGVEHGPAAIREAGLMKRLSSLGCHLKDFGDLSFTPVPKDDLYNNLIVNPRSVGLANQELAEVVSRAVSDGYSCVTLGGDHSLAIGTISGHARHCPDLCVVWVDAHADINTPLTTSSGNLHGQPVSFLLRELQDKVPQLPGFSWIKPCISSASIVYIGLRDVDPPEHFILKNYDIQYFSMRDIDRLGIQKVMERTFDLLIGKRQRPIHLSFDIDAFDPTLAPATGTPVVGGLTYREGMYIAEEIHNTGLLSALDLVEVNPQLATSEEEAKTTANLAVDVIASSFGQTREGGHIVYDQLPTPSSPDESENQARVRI

[6] = target: T3, Proteasome subunit beta (Trypanosoma cruzi) (UniProt O96673); assay: Trypanosoma cruzi proteasome chymotrypsin-like activity (TcProtChymo) assay.; further: in the data most compounds retested in dose-response had high values; format: functional; details: 9.37 µM
T3 sequence (whole entry): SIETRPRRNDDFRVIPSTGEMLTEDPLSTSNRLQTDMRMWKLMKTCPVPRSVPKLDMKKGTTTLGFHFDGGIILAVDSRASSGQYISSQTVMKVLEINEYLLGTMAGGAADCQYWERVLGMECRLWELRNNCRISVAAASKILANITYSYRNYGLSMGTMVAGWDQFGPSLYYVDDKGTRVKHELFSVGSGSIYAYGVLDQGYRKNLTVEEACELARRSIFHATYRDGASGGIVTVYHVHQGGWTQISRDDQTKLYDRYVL

Homo sapiens = organism: Homo sapiens; assay: To identify inhibition of the IFN signalling (Jak-Stat) pathway via expression of an eGFP reporter gene under the control of an IFN-stimulated response element (ISRE) containing MxA promoter.; format: functional; details: 30 µM
[7] = target: T4, Tyrosyl-tRNA synthetase, putative (Trypanosoma cruzi (strain CL Brener)) (UniProt Q4DSP6); assay: Trypanosoma cruzi tyrosyl tRNA synthetase (TcYRS) _High Tyrosine SOP; format: functional; details: 30 µM; further: in the data most compounds retested in dose-response had high values
T4 sequence (whole entry): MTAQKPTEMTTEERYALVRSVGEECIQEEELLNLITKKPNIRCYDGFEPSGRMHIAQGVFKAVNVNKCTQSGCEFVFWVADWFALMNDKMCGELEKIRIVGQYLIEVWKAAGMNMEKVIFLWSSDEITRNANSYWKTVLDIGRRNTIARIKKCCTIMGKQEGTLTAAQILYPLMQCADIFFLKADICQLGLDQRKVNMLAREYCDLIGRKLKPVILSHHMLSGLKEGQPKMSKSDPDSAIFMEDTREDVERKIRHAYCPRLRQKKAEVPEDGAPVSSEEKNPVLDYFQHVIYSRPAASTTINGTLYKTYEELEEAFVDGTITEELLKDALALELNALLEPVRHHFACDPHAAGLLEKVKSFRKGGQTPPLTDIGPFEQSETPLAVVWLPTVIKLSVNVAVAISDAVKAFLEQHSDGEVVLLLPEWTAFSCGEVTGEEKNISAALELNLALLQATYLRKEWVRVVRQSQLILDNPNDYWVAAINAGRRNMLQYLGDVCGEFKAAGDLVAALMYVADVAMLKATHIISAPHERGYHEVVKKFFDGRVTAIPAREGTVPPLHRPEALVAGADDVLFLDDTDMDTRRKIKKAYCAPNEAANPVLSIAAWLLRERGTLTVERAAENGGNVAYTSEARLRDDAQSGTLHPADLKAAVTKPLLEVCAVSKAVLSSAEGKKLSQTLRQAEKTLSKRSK

[8] = target: T4, Tyrosyl-tRNA synthetase, putative (Trypanosoma cruzi (strain CL Brener)); assay: Trypanosoma cruzi tyrosyl tRNA synthetase (TcYRS) SOP; format: functional; details: 30 µM
[9] = target: Chromo domain-containing protein 1 (Saccharomyces cerevisiae (strain ATCC 204508 / S288c) (Baker's yeast)) (UniProt P32657); assay: ScCHD-1 Enzyme Inhibition Assay; format: functional; details: 30 µM; further: in the data most compounds retested in dose-response had high values
Chromo domain-containing protein 1 (Saccharomyces cerevisiae (strain ATCC 204508 / S288c) (Baker's yeast)), sequence (P32657 whole entry, the tested form may be a part): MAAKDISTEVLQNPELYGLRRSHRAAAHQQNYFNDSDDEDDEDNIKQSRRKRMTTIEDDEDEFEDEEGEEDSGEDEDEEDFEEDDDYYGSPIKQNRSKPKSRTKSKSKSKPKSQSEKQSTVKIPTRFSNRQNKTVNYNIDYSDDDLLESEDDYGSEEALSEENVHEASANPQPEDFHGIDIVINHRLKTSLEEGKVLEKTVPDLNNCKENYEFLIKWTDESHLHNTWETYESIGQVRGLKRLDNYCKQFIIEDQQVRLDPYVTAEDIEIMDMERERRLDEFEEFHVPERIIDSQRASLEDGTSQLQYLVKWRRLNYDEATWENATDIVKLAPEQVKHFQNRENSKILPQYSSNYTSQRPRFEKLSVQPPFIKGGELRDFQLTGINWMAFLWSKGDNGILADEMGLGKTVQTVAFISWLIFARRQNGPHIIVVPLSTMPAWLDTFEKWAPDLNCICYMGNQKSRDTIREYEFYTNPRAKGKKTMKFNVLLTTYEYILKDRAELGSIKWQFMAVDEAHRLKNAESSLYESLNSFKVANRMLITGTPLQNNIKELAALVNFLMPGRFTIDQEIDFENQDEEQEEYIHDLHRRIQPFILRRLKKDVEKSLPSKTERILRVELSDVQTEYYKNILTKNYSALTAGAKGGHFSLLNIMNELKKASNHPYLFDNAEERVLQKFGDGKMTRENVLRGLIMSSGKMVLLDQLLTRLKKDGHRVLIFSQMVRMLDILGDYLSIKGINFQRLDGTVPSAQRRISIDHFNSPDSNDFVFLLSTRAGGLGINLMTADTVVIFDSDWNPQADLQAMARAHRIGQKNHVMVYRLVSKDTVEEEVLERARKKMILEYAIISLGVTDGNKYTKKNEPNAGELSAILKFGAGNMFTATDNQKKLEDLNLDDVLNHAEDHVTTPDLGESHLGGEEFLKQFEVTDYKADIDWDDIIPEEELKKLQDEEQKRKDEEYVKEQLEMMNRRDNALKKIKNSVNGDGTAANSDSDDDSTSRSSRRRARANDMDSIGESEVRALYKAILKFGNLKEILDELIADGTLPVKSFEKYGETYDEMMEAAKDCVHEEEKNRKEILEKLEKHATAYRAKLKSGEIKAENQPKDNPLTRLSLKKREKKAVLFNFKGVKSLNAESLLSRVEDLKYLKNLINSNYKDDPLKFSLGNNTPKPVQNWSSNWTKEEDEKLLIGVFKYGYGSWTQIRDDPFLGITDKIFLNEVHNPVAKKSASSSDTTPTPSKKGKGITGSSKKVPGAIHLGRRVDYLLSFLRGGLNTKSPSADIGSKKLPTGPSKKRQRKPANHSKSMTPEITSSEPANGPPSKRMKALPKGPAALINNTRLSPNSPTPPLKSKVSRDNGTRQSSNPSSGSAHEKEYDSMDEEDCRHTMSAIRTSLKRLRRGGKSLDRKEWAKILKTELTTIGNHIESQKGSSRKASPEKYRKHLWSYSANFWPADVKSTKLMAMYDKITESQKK

Protein translocase subunit SecA (Escherichia coli (strain K12)), sequence (P10408 whole entry): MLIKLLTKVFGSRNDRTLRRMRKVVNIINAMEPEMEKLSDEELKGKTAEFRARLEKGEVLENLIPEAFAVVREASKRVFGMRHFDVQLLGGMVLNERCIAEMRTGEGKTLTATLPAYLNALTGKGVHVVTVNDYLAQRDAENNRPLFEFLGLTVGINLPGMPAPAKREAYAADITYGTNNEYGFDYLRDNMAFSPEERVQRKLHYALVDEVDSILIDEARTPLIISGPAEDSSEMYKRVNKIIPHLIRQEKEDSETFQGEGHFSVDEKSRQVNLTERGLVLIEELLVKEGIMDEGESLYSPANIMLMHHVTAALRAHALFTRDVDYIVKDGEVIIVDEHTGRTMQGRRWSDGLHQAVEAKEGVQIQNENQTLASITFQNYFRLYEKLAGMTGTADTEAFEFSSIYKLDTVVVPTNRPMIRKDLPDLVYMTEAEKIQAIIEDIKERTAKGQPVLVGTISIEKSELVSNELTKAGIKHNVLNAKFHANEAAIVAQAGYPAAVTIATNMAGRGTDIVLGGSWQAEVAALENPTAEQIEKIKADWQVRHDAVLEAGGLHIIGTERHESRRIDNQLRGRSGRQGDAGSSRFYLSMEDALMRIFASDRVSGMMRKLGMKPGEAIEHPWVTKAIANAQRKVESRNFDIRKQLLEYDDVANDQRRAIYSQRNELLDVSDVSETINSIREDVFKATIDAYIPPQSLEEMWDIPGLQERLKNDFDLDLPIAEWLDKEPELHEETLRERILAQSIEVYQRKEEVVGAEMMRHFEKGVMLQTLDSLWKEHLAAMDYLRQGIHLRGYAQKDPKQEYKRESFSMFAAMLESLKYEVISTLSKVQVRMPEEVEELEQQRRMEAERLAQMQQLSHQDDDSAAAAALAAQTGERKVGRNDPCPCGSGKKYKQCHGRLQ

Row | Compound | Percent Effect [1] [%] | Percent Effect [2] [%] | Percent Effect [3] [%] | Percent Effect [4] [%] | Percent Effect (Trypanosoma cruzi) [%] | Percent Effect [5] [%] | Percent Effect [6] [%] | Percent Effect (Homo sapiens) [%] | Percent Effect [7] [%] | Percent Effect [8] [%] | Percent Effect [9] [%]
1 | O=C(CC1CN(Cc2ccccc2)CCO1)NC1CCCC1 (stereo unspecified) | -6.09 | 24.3 | -1.42 | 7.65 | 7.62 | 8.33 | 7.35 | 15.4 | 7.92 | 23.2 | -6.96
2 | Cc1ccc(-c2nc(CN3CCOC(c4ccccc4)C3)cs2)o1 (stereo unspecified) | 0.984 | -24.3 | -0.197 | 6.73 | 2.7 | 3.81 | 12.6 | -17.4 | 3.7 | 0 | 17.1
3 | NC(=O)C1(Cc2ccccc2-c2ccccc2)CCCN(CC2CC2)C1 (stereo unspecified) | -0.127 | 0 | 8.02 | 1.63 | 3.15 | 0.233 | 5.2 | -4.55 | 2.13 | 3.85 | -2.97
4 | CS(=O)(=O)N1CCC(C(=O)NCCNc2ncccn2)CC1 | -3.08 | 10.8 | 2.54 | -1.9 | 8.45 | -7.21 | 14.2 | 14.8 | 6.93 | 15.8 | -3.22
5 | CC(=O)N(Cc1ncc(C)o1)C1CCN(CCNC2CCCCC2)C1 (stereo unspecified) | -1.61 | 2.7 | 2.29 | -9.81 | -9.68 | 0.744 | 13 | 18.4 | -2.15 | -3.7 | -7.63
6 | Cc1ccc(CN2CCCC23CCN(S(=O)(=O)c2ccccc2)C3)o1 (stereo unspecified) | -3.52 | 8.11 | 0.79 | -6.47 | 2.25 | 1.59 | 18.6 | 6.15 | 9.73 | 17.9 | 2.48
7 | CCn1nnc2cc(C(=O)N3CCCC3Cn3cc(C)cn3)ccc21 (stereo unspecified) | -1.32 | -5.06 | -2.65 | 3.15 | 3.31 | 2.28 | 0.737 | 9.94 | 0.493 | 1.27 | 0.343
8 | CCN1C(=O)CCC12CCCN(Cc1nccs1)CC2 (stereo unspecified) | -5.45 | 8 | 11.7 | 0.513 | 2.56 | -0.699 | 8.37 | 9.53 | 7.45 | 16.7 | -1.64
9 | Cc1ncsc1CN1C[C@@H]2COC[C@]2(COc2ccc(C#N)cn2)C1 | -3.44 | -5.48 | -1.94 | 1.31 | 7.74 | -3.59 | 2.31 | -1.06 | 1.04 | 3.7 | 2.89
10 | CCCc1n[nH]c(C2CN(CCCS(C)(=O)=O)CCO2)n1 (stereo unspecified) | -5.31 | 11.4 | 0.105 | -1.3 | 1.13 | 2.37 | 14.1 | 1.09 | 5.21 | 10.1 | -22.8
11 | COc1ccccc1C(=O)N1Cc2cc(C)ccc2OCC1CN(C)C (stereo unspecified) | -0.165 | 6.76 | 11.3 | -7.4 | -7.91 | -1.62 | 14.5 | 14.6 | 2.15 | 3.9 | -11.2
